Test results reported in PubChem BioAssay (EPA / NIEHS).
Activity calls are given as the source filed them. The calls were made as follows: active = hit-call score of the fitted dose curve at least 0.9, where 1 is the maximum; inactive = score below 0.9.

The compounds below were run on Cytochrome P450 2C19 (Homo sapiens) (UniProt P33261) (assay: LTEA_HepaRG_CYP2C19: Life Technologies and Expression Analysis (LTEA) Assay for CYP2C19 using HepaRG (AID 2283482)). Settings: mRNA level, 48 h; actives raise or lower the signal.
Method: LTEA_HepaRG is a cell based, multiplexed-readout assay that uses HepaRG, a human liver cell line, with measurements taken at 48 hours after chemical dosing on a 96-well plate.LTEA_HepaRG_CYP2C19 is one of 102 assay component(s) measured in the LTEA HepaRG cell culture assay. It is a marker of NR mediated metabolism.Data from the assay component LTEA_HepaRG_CYP2C19 was analyzed into 1 endpoint. This assay endpoint, LTEA_HepaRG_CYP2C19, was analyzed with bidirectional fitting relative to DMSO as the negative control and baseline of activity. Using a type of inducible reporter, measures of mRNA induction for gain or loss-of-signal activity can be used to understand regulation of transcription factor activity. To generalize the intended target to other relatable targets, this assay endpoint is annotated to the cyp intended target family, where the subfamily is xenobiotic metabolism.
A total of 1060 chemcials from the ToxCast library were tested in eight-point concentration-response experiments. Cell culture and cytotoxicity assays were conducted at Thermo Fisher Scientific's Custom Services facility (Madison, WI). A single lot of human HepaRG cells (Thermo Fisher Scientific, Frederick, MD) was used for the cell culture experiments. 96-well format collagen type I coated plates of human HepaRG cells were prepared using established methods. Briefly, cryopreserved HepaRG cells were thawed, plated at a density of approximately 100,000 cells/well in HepaRG Thaw, Plate, and General Purpose media (HPRG770, Thermo Fisher Scientific), and incubated for 48 hours. 0.5% DMSO was selected as vehicle control to balance the requisite need of DMSO in HepaRG cultures to maintain differentiation (for example, baseline metabolism, proportions of hepatocytes vs. cholangiocytes), while enabling further hepatic receptor pathway activation (for example, PXR and CAR) in response to chemical exposure. 48 hours after plating, the culture medium was replaced with HepaRG Serum-Free Incudtion Media. Cells were exposed to each test chemical in duplicate and maintained in CO2 incubators for another 48 hours. Chemical plates were thawed to room temperature and 200x concentrations of treatment groups were prepared. 8-point conentration-reponse curves were made with the highest exposure at 100 uM, followed by half-log dilutions, all in 0.5% DMSO. Each test plate contained variouse controls, induction positive controls (1mM phenobarbital), cytotoxicity positive controls ([…] aflatoxin B1), vehicle controls (0.5% DMSO), and total lysis controls (0.5% DMSO). Cell morphology images were taken using an Essen IncuCyte FLR automated microscope, with six 96-well plates imaged in about 24 minutes. Images were captured and exported and JPEG files. Spent culture media was transfered to black-well plates for the LDH assay, and remaining media was sorted at -80 C for later use. Cells were treated with RLT buffer and frozen until shipped for gene expression analysis. Total RNA was isolated from the cell suspension in 75 uL of Buffer RLT (Qiagen, Germantown, MD 20874) by Quintiles/Expression Analysis (Durham, NC) using a custom isolation procedure. Total RNA from each plate well was transferred to a preamplification plate. Fluidigm's 96.96 Dynamic ArrayTM (Fluidigm, Amsterdam, the Netherlands) technology was used for gene expression analyses by quantitative reverse transcription polymerase chain reaction (qRT-PCR, performed by Quintiles/Expression Analysis, Durham, NC)89. Standard TaqManTM Assays (Applied Biosystems/ThermoFisher Scientific, Foster City, CA) were used to assess the expression of 93 genes selected based on their selectivity and sensitivity to important hepatic receptors known to be modulated by environmental chemicals; importance in human hepatocyte functionality; and hepatotoxicity. […]

Chain of Cytochrome P450 2C19 (Homo sapiens) (P33261 whole entry, looked up): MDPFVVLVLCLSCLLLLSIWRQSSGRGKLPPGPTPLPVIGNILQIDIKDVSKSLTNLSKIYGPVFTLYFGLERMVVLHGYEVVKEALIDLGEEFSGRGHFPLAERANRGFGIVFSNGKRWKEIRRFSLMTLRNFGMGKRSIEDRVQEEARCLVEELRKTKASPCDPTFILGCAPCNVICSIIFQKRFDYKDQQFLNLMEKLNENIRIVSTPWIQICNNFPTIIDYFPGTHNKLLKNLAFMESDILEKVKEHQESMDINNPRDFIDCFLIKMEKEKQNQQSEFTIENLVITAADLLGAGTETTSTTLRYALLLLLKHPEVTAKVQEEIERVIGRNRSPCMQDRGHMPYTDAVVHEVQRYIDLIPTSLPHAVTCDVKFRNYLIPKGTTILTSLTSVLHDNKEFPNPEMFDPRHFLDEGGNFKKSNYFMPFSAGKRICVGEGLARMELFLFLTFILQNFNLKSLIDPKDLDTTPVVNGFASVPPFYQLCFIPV

| Structure (SMILES) | outcome | AC50 |
| --- | --- | --- |
| CCCCCCCCOC(=O)c1ccc(C(=O)OCCCCCCCC)c(C(=O)OCCCCCCCC)c1 | inactive |  |
| CO[C@@H]1[C@H](OC(=O)NC(=O)CCl)CC[C@]2(CO2)[C@H]1[C@@]1(C)O[C@@H]1CC=C(C)C | inactive |  |
| O=C(N[C@H](c1ccccc1)[C@@H]1CN2CCC1CC2)c1c(Cl)ccc(C(F)(F)F)c1Cl |  | 75.2 µM (active) |
| Cc1cccc(N)c1N | inactive |  |
| CCCCCOC(=O)c1ccccc1C(=O)OCCCCC | inactive |  |
| c1ccc(NNc2ccccc2)cc1 | inactive |  |
| OCCOCCO | inactive |  |
| c1ccc(N=Nc2ccccc2)cc1 | inactive |  |
| CCC12COCN1COC2 | inactive |  |
| [O-][Cl+]O | inactive |  |
| O=P(OCCCl)(OCCCl)OCCCl | inactive |  |
| Clc1ccc(Cl)c(Cl)c1 | inactive |  |
| CCC(C)c1ccc(O)cc1 (stereo not given) | inactive |  |
| CC(C)N(Cc1ccccc1)C(=O)C(C)(C)C |  | 11.1 µM (active) |
| CN(C)C(=O)Nc1ccc(Cl)cc1 | inactive |  |
| CC(C)(O)c1cnn2c(-c3ccc(F)c(-c4c(F)cccc4C#N)c3)cnc2n1 |  | 0.365 µM (active) |
| CS(=O)(=O)NC(=O)c1cc(Oc2ccc(C(F)(F)F)cc2Cl)ccc1[N+](=O)[O-] |  | 1.52 µM (active) |
| [Cl-].[Cl-].[Hg+2] | inactive |  |
| CCOc1cccc(C2(N3CCN(c4ccccc4)CC3)CCC(C)CC2)c1 (stereo not given) | inactive |  |
| Clc1ccc(C(c2ccc(Cl)cc2)C(Cl)Cl)cc1 |  | 7.66 µM (active) |

| Structure (SMILES) | outcome | AC50 |
| --- | --- | --- |
| COP(=S)(OC)SCN1C(=O)c2ccccc2C1=O | inactive |  |
| Cc1ccc(N)c(N)c1 | inactive |  |
| C1=Cc2cccc3cccc1c23 | inactive |  |
| CNC(=O)Oc1cccc2c1OC(C)(C)C2 |  | 17.4 µM (active) |
| CCCCC(CC)COC(=O)c1ccc(C(=O)OCC(CC)CCCC)c(C(=O)OCC(CC)CCCC)c1 (stereo not given) | inactive |  |
| N#CC(Br)Br | inactive |  |
| COc1cc(C=O)cc2c1[C@H](COC(N)=O)[C@]1(OC(C)=O)ON2C[C@H]2[C@@H]1N2C(C)=O |  | 0.804 µM (active) |
| O=Cc1ccco1 | inactive |  |
| C=CCc1ccc2c(c1)OCO2 | inactive |  |
| O=C(Nc1ccccc1)c1ccccc1I | inactive |  |
| ClCCOCCCl | inactive |  |
| O=[N+]([O-])C(Br)(CO)CO | inactive |  |
| Brc1ccc(Oc2ccccc2)cc1 | inactive |  |
| CCCCOC(=O)c1ccccc1C(=O)OCc1ccccc1 | inactive |  |
| Oc1ccccc1Cl | inactive |  |
| CC(C)(C)OOC(C)(C)CCC(C)(C)OOC(C)(C)C | inactive |  |
| CCCCCCCCn1sccc1=O |  | 81.8 µM (active) |
| c1ccc(C2CO2)cc1 (stereo not given) | inactive |  |
| O=C(Oc1ccc(Br)cc1)N1CCN2CCC1CC2 |  | 15.2 µM (active) |
| CCNS(=O)(=O)C(F)(F)C(F)(F)C(F)(F)C(F)(F)C(F)(F)C(F)(F)C(F)(F)C(F)(F)F | inactive |  |
